Test results: the supplement of paper PMC8728848
This excerpt belongs to a sample that is enriched for the strongest signals.

How the values were obtained:
Assay in all cases: glycan array binding signal (z-score within array); higher = stronger binding
Conditions in all cases: glycan notation: IUPAC condensed, linker removed
[1] = target: Fuc(a1-2)Gal(b1-3)GalNAc(a1-3)[Fuc(a1-2)]Gal(b1-4)Glc
How it was run: (§1)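 The binding signal is a Z-score computed within each array. Data were drawn from 3228 arrays in the Consortium for Functional Glycomics database, restricted to those with a known protein sequence. Scores were averaged over arrays of the same protein sequence at different concentrations or buffers, and over linkers, and negative values can be taken as non-binding.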

[2] = target: Fuc(a1-2)Gal(b1-3)[Fuc(a1-4)]GlcNAc(b1-2)Man(a1-3)[Fuc(a1-2)Gal(b1-3)[Fuc(a1-4)]GlcNAc(b1-2)Man(a1-3)]Man(b1-4)GlcNAc(b1-4)GlcNAc
How it was run: as §1

[3] = target: Fuc(a1-2)Gal(b1-4)GlcNAc(b1-3)Gal(b1-4)GlcNAc(b1-2)Man(a1-3)[Fuc(a1-2)Gal(b1-4)GlcNAc(b1-3)Gal(b1-4)GlcNAc(b1-2)Man(a1-6)]Man(b1-4)GlcNAc(b1-4)GlcNAc
How it was run: as §1

[4] = target: Fuc(a1-2)Gal(b1-4)[Fuc(a1-3)]GlcNAc(b1-2)[Fuc(a1-2)Gal(b1-4)[Fuc(a1-3)]GlcNAc(b1-4)]Man(a1-3)[Fuc(a1-2)Gal(b1-4)[Fuc(a1-3)]GlcNAc(b1-2)Man(a1-6)]Man(b1-4)GlcNAc(b1-4)GlcNAc
How it was run: as §1

[5] = target: Fuc(a1-2)Gal6S(b1-3)GlcNAc6S
How it was run: as §1

Fuc(a1-2)[Gal(a1-3)]Gal = target: Fuc(a1-2)[Gal(a1-3)]Gal
How it was run: as §1

[6] = target: Fuc(a1-2)[Gal(a1-3)]Gal(b1-3)GlcNAc(b1-3)GalNAc
How it was run: as §1

[7] = target: Fuc(a1-2)[GalNAc(a1-3)]Gal(b1-3)GlcNAc(b1-2)Man(a1-3)[Fuc(a1-2)[GalNAc(a1-3)]Gal(b1-3)GlcNAc(b1-2)Man(a1-6)]Man(b1-4)GlcNAc(b1-4)[Fuc(a1-6)]GlcNAc
How it was run: as §1

[8] = target: Fuc(a1-2)[GalNAc(a1-3)]Gal(b1-3)GlcNAc(b1-6)GalNAc
How it was run: as §1

[9] = target: Fuc(a1-2)[GalNAc(a1-4)]Gal(b1-4)GlcNAc
How it was run: as §1

[10] = target: Fuc(a1-3)[Gal(b1-4)]GlcNAc(b1-3)Gal(b1-4)[Fuc(a1-3)]GlcNAc(b1-3)Gal(b1-4)[Fuc(a1-3)]GlcNAc
How it was run: as §1

[11] = target: Gal(a1-3)Fuc(a1-2)Gal(b1-4)GlcNAc(b1-3)[Gal(a1-3)Fuc(a1-2)Gal(b1-4)GlcNAc(b1-6)]GalNAc
How it was run: as §1

Gal(a1-3)Gal(b1-3)GlcNAc = target: Gal(a1-3)Gal(b1-3)GlcNAc
How it was run: as §1

[12] = target: Gal(a1-3)Gal(b1-4)GlcNAc(b1-2)Man(a1-3)[Gal(a1-3)Gal(b1-4)GlcNAc(b1-2)Man(a1-6)]Man(b1-4)GlcNAc(b1-4)GlcNAc
How it was run: as §1

[13] = target: Gal(a1-4)Gal(b1-3)GlcNAc(b1-2)Man(a1-3)[Gal(a1-4)Gal(b1-3)GlcNAc(b1-2)Man(a1-6)]Man(b1-4)GlcNAc(b1-4)GlcNAc
How it was run: as §1

[14] = target: Gal(a1-4)Gal(b1-4)GlcNAc(b1-3)Gal(b1-4)Glc
How it was run: as §1

[15] = target: Gal(b1-3)GlcNAc(a1-6)Gal(b1-4)GlcNAc
How it was run: as §1

Gal(b1-3)GlcNAc6S = target: Gal(b1-3)GlcNAc6S
How it was run: as §1

[16] = target: Gal(b1-3)[Neu5Ac(a2-6)]GlcNAc(b1-4)Gal(b1-4)Glc
How it was run: as §1

[17] = target: Gal(b1-4)GlcNAc(b1-2)Man(a1-3)Man(b1-4)GlcNAc(b1-4)GlcNAc
How it was run: as §1

[18] = target: Gal(b1-4)GlcNAc(b1-2)Man(a1-3)[Gal(b1-4)GlcNAc(b1-2)Man(a1-6)]Man(b1-4)GlcNAc(b1-4)GlcNAc
How it was run: as §1

[19] = target: Gal(b1-4)GlcNAc(b1-2)[Gal(b1-4)GlcNAc(b1-4)]Man(a1-3)[GlcNAc(b1-4)][Gal(b1-4)GlcNAc(b1-2)Man(a1-6)]Man(b1-4)GlcNAc(b1-4)GlcNAc
How it was run: as §1

[20] = target: Gal(b1-4)GlcNAc(b1-2)[Gal(b1-4)GlcNAc(b1-6)]Man(a1-6)[Gal(b1-4)GlcNAc(b1-2)Man(a1-3)]Man(b1-4)GlcNAc(b1-4)[Fuc(a1-6)]GlcNAc
How it was run: as §1

[21] = target: Gal(b1-4)GlcNAc(b1-3)Gal(b1-4)GlcNAc(b1-2)Man(a1-3)[Gal(b1-4)GlcNAc(b1-3)Gal(b1-4)GlcNAc(b1-2)Man(a1-6)]Man(b1-4)GlcNAc(b1-4)[Fuc(a1-6)]GlcNAc
How it was run: as §1

[22] = target: Gal(b1-4)GlcNAc(b1-3)Gal(b1-4)GlcNAc(b1-3)Gal(b1-4)GlcNAc(b1-2)Man(a1-3)[Gal(b1-4)GlcNAc(b1-3)Gal(b1-4)GlcNAc(b1-3)Gal(b1-4)GlcNAc(b1-2)Man(a1-6)]Man(b1-4)GlcNAc(b1-4)GlcNAc
How it was run: as §1

[23] = target: Gal(b1-4)GlcNAc(b1-3)Gal(b1-4)GlcNAc(b1-3)[Gal(b1-4)GlcNAc(b1-3)Gal(b1-4)GlcNAc(b1-6)]GalNAc
How it was run: as §1

Gal(b1-6)Gal = target: Gal(b1-6)Gal
How it was run: as §1

Gal3S(b1-4)Glc = target: Gal3S(b1-4)Glc
How it was run: as §1

Gal4S6S(b1-4)GlcNAc = target: Gal4S6S(b1-4)GlcNAc
How it was run: as §1

B1: FliC (Clostridium difficile) (protein)
chain: MRVNTNVSALIANNQMGRNVNGQSKSMEKLSSGVRIKRAADDAAGLAISEKMRAQIKGLDQAGRNVQDGISVVQTAEGSLEETGNILQRMRTLSLQSANEINNTEEREKIADELTQLKDEIERISSSTEFNGKKLLDGTSSTIRLQVGASYGTNVSGTSNNNNEIKIQLVNTASIMASAGITTASIGSMKAGGTTGTDAAKTMVSSLDAALKSLNSSRAKLGAQQNRLESTQNNLNNTLENVTAAESRIRDTDVASEMVNLSKMNILVQASQSMLAQANQQPQGVLQLLG
With B1 the “glycan array binding signal (z-score)” value [1] was 0.883, the “glycan array binding signal (z-score)” value [2] was 0.721 and the “glycan array binding signal (z-score)” value [3] was 0.257. The “glycan array binding signal (z-score)” value [4] was 0.298, the “glycan array binding signal (z-score)” value [5] was 0.013 and the “glycan array binding signal (z-score)” value (Fuc(a1-2)[Gal(a1-3)]Gal) was 0.187. The “glycan array binding signal (z-score)” value [6] was 0.173, the “glycan array binding signal (z-score)” value [7] was 1.26 and the “glycan array binding signal (z-score)” value [8] was -0.176. For the same binder, the “glycan array binding signal (z-score)” value [9] was -0.165, the “glycan array binding signal (z-score)” value [10] was -0.069 and the “glycan array binding signal (z-score)” value [11] was -0.356. The “glycan array binding signal (z-score)” value (Gal(a1-3)Gal(b1-3)GlcNAc) was 4.21, the “glycan array binding signal (z-score)” value [12] was 8.29 and the “glycan array binding signal (z-score)” value [13] was 4.1. The “glycan array binding signal (z-score)” value [14] was 0.243, the “glycan array binding signal (z-score)” value [15] was -0.584 and the “glycan array binding signal (z-score)” value (Gal(b1-3)GlcNAc6S) was -0.373. The “glycan array binding signal (z-score)” value [16] was -0.467, the “glycan array binding signal (z-score)” value [17] was -0.407 and the “glycan array binding signal (z-score)” value [18] was 0.049. For the same binder, the “glycan array binding signal (z-score)” value [19] was -0.113, the “glycan array binding signal (z-score)” value [20] was 0.28 and the “glycan array binding signal (z-score)” value [21] was 2.39. For the same binder, the “glycan array binding signal (z-score)” value [22] was 2.15, the “glycan array binding signal (z-score)” value [23] was 2.33 and the “glycan array binding signal (z-score)” value (Gal(b1-6)Gal) was 0.447. For the same binder, the “glycan array binding signal (z-score)” value (Gal3S(b1-4)Glc) was -0.03 and the “glycan array binding signal (z-score)” value (Gal4S6S(b1-4)GlcNAc) was -0.316.
